GLP1R inv ag: inverse agonists of human GLP-1 receptor | P43220 | HEK293 GLP-1R CRE-luciferase, luminescence, 24 h; GLP-1R form is constitutively active | AID 624417 | Potency, µM (highest dose often 38.3 µM), inactives show top-dose activity change, negative = inhibition, usual class: inhibitors | 410,000 compounds, 1.6% hits; also: potency is read from the fitted curve at half-maximal effect; % is scaled to controls: 0 for no effect and ±100 for the full control effect; nearly all actives have a fitted effect of over 55% in size
Target sequence (P43220 whole entry, looked up): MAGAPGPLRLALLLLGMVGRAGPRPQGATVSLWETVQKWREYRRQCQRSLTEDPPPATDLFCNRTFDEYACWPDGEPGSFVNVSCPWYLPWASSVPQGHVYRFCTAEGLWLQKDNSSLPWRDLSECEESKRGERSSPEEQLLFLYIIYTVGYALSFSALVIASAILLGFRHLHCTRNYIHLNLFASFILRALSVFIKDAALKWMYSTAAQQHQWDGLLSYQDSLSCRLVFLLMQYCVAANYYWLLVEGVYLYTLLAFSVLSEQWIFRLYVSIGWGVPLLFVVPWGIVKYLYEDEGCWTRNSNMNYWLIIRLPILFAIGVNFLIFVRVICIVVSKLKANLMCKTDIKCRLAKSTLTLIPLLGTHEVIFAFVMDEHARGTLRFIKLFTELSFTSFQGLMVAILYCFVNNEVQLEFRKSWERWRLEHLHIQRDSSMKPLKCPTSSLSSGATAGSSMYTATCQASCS
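Constitutively active GLP-1R drives a cAMP-responsive luciferase in stably transfected HEK293 cells; test compounds are added after overnight (12 h) attachment and left 24 hr, and signal loss in luminescence marks inhibition.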
GLP-1R agonist: GLP-1 receptor (human) agonism; P43220; HEK293 GLP-1R CRE-luciferase, luminescence, 4-6 h; cells express a hypersensitive GLP-1R form; Potency, µM (doses to about 45.6 µM), for inactives: at the top dose activation, usual class: activators; 380,000 compounds, 0.007% hits; also: potency is read from the fitted curve at half-maximal effect; % of control where 0% means no effect
ClpP mod: qHTS Assay for Activators of ClpP; 340,000 compounds, 1.9% hits; ATP-dependent Clp protease proteolytic subunit (Bacillus subtilis (strain 168)), P80244; Potency, µM (doses to about 57.5 µM), for the others: top-dose activity change, negative = active; purified B. subtilis ClpP, FRET peptide cleavage, 20 min; AID 651965, 2013; active = well fitted falling curve with a large enough effect; inconclusive = small, poorly fitted or top-dose-only effect; inactive = no such curve, though single readings can be large or run the other way; also: potency is read from the fitted curve at half-maximal effect; the source files actives as falling curves though it sought activators and does not explain the sign; nearly all actives have a fitted effect of over 65% in size
Target sequence (P80244 whole entry, looked up): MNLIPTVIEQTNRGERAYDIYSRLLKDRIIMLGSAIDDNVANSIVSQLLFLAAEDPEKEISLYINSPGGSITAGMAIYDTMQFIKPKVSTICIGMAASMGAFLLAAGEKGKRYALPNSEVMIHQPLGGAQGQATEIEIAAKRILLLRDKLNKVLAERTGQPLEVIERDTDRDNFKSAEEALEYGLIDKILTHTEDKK
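Purified B. subtilis ClpP, 10 microg/mL final in Tris/HCl pH8 with KCl, BSA, glycerol and Tween-20, cleaved an Abz/nitrotyrosine-quenched decapeptide. Fluorescence (ex 320, em 430) was read at 0 and 20 min at room temperature. Delta was normalized to 5.8 microM ADEP and DMSO/no-enzyme controls.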
p53 reactivation: restores transcriptional activity of mutant p53. AID 504706. Potency, µM (series often up to 92.2 µM), for the others: top-dose activity change, positive = activation, actives largely listed as activators. 320,000 compounds, 0.063% hits. H1299 p53-A138V BP100-luciferase reporter, luminescence, 24 h; also: potency is read from the fitted curve at half-maximal effect; % of control where 0% means no effect; nearly all actives have a fitted effect of over 45% in size
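H1299 (p53-null), stable ts p53-A138V + BP100-Luc; 1000 cells/well, Opti-MEM/10% FBS; cpd 4 pt, 1:5; 24 h, 37 deg C, 5% CO2; detection reagent 10 min RT; luminescence.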
GLP1R cytotox: cytotoxic in the GLP-1 receptor inverse agonist counter-screen; 410,000 compounds, 0.13% hits; Potency, µM (highest dose often 38.3 µM), for inactives: top-dose activity change, negative = inhibition, most hits filed as inhibitors; HEK293 cAMP-luciferase reporter cells, luminescence, 24 h;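 also: loss of luciferase light is scored as toxicity; potency is read from the fitted curve at half-maximal effect; % is scaled to controls: 0 for no effect and ±100 for the full control effect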
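Cells in DMEM/10% Nu serum/1% pen-strep, 1536-well format. Pre-incubated 12 h, dosed with 23 nL compound, incubated a further 24 h. Luciferase detection, 12 min at room temp, luminescence.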
LDHA inh: LDHA (human) enzyme inhibition; P00338; purified LDHA, NADH/diaphorase-resazurin fluorescence; active compounds read low; activity change, % (values are at about 110 or 230 µM); 480,000 compounds, 0.15% hits; AID 1347041; in the data active = activity change below about -30%; inconclusive = mostly about -25% to -30%;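 also: plate controls were DMSO wells for no effect and wells without enzyme for full effect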
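LDH5 2 nM; NADH 0.06 mM, pyruvate 0.2 mM; 200 mM Tris pH 7.4, EDTA, Tween-20; 5 min RT. Detection: diaphorase 0.133 mg/mL + resazurin 37 µM, fluorescence ex540/em590 at 0 and 20 min; normalized to enzyme-free and DMSO wells.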
Starred values were filed as active, the others as inactive. Hits are enriched below; roughly 2.9% of the tested compounds scored in any of these assays. Unless noted, calls follow the shape of the dose curve; as a rule, active = well fitted curve in the direction sought with a large enough effect; inconclusive = small, poorly fitted or top-dose-only effect, or another doubt; inactive = no such curve, though single readings can be large; an effect the other way counts as inactive or inconclusive.

How did Cc1cccc(NC(=O)CN(C)C(=O)c2ccc(N3CCCCCC3)c([N+](=O)[O-])c2)c1C do in these assays?
GLP1R inv ag: 11µM*; GLP-1R agonist: 13%; p53 reactivation: -7%; GLP1R cytotox: -23%; LDHA inh: 0

How did COc1ccccc1N1CCN(Cc2cc(=O)c(OCC(=O)Nc3ccccc3)co2)CC1 do in these assays?
GLP1R inv ag: 8%; GLP-1R agonist: 4%; ClpP mod: 25µM*; p53 reactivation: -7%; GLP1R cytotox: 0%; LDHA inh: -3

Results for CCCOc1ncnc2c1[nH]c1ccc(OC)cc12 ?
GLP1R inv ag: 2%; GLP-1R agonist: 12%; ClpP mod: inconclusive; p53 reactivation: 8%; GLP1R cytotox: 2%; LDHA inh: -9

Results for CC(CC#N)NCc1ccc(CN2CCN(C)CC2)cc1 (configuration not stated) ?
LDHA inh: 2

How did COc1ccccc1C(=O)Nc1c(C(=O)c2ccccc2)oc2ccccc12 do in these assays?
GLP1R inv ag: 2%; GLP-1R agonist: 0%; ClpP mod: -1%; GLP1R cytotox: 5%; LDHA inh: 2

How did Cn1c(CO)cnc1SCC(=O)c1ccc(Cl)cc1 do in these assays?
GLP1R inv ag: 7.1µM*; GLP-1R agonist: -5%; p53 reactivation: -4%; GLP1R cytotox: -28%; LDHA inh: 1

What do the screens show for `CC(C)C(=NO)c1ccccc1`?
GLP1R inv ag: 3%; GLP-1R agonist: 0%; ClpP mod: -1%; GLP1R cytotox: 9%; LDHA inh: -10

What do the screens show for `O=C1CCCN1CCCNS(=O)(=O)c1ccccc1`?
GLP1R inv ag: 11%; GLP-1R agonist: -3%; ClpP mod: -2%; GLP1R cytotox: 11%; LDHA inh: -3

How did Cc1csc(NC(=O)Nc2cccc(Cl)c2)n1 do in these assays?
GLP1R inv ag: inconclusive; GLP-1R agonist: 4%; ClpP mod: 0%; p53 reactivation: 28µM*; GLP1R cytotox: -22%; LDHA inh: -5

Results for O=c1c2ccccc2cnn1Cc1ccc(Cl)c(Cl)c1 ?
GLP1R inv ag: 10µM*; GLP-1R agonist: 34%; p53 reactivation: 5%; GLP1R cytotox: 12%; LDHA inh: -1

How did CC12Cc3ccc4ccccc4c3C=C1C[N+](C)(C)C2 (configuration not stated) do in these assays?
GLP1R inv ag: inconclusive; GLP-1R agonist: -1%; ClpP mod: -1%; p53 reactivation: 0%; GLP1R cytotox: 1%; LDHA inh: 2

How did CCC1CCc2sc(C(=O)NNC(=O)c3ccncc3)cc2C1 (configuration not stated) do in these assays?
GLP1R inv ag: 0%; GLP-1R agonist: -13%; ClpP mod: 14µM*; p53 reactivation: 2%; GLP1R cytotox: 2%; LDHA inh: -1

Results for CCOC(=O)c1cc2c(=O)n3ccccc3nc2n(Cc2ccco2)c1=NC(=O)c1cccc(C)c1 ?
GLP1R inv ag: -20%; ClpP mod: 4%; GLP1R cytotox: 205%; LDHA inh: 0

How did COc1ccccc1OCCC(=O)OCC(=O)Nc1ccc(Br)cc1 do in these assays?
GLP1R inv ag: 0%; GLP-1R agonist: 1%; ClpP mod: 28µM*; p53 reactivation: -6%; GLP1R cytotox: 0%; LDHA inh: -9

How did Cc1cc(=O)oc2n[nH]c(-c3ccccc3)c12 do in these assays?
GLP1R inv ag: 50%; GLP-1R agonist: 7%; ClpP mod: 25µM*; p53 reactivation: 1%; GLP1R cytotox: -1%; LDHA inh: -6

What do the screens show for `COc1ccccc1NC(=O)c1ccccc1NS(=O)(=O)c1cccs1`?
GLP1R inv ag: inconclusive; GLP-1R agonist: -1%; p53 reactivation: -3%; GLP1R cytotox: -11%; LDHA inh: -1

How did CCOc1ccc(-c2cc(NC(=O)Nc3ccccc3Cl)c(C(=O)OC)s2)cc1 do in these assays?
GLP1R inv ag: 27%; ClpP mod: 14µM*; GLP1R cytotox: -1%; LDHA inh: -3

Results for Cc1ccc(Oc2nc3ccccc3n3cccc23)cc1 ?
GLP1R inv ag: inconclusive; GLP-1R agonist: 14%; ClpP mod: 22µM*; p53 reactivation: 2%; GLP1R cytotox: 19%; LDHA inh: -2

How did COc1ccc(NC(=O)CN(C)C(=O)Cc2c(C)nc3ccccc3c2C)cc1 do in these assays?
GLP1R inv ag: -26%; GLP-1R agonist: 17%; p53 reactivation: -6%; GLP1R cytotox: 5%; LDHA inh: -4

How did CCN(c1ccccc1)S(=O)(=O)c1ccc(OC)c(NC(=O)Cc2ccc(OC)c(OC)c2)c1 do in these assays?
GLP1R inv ag: -23%; GLP-1R agonist: -2%; ClpP mod: 0%; p53 reactivation: -4%; GLP1R cytotox: 2%; LDHA inh: -1

How did COc1ccc2[nH]c(=O)c(CN(Cc3cccnc3)C(=O)Nc3ccccc3)cc2c1 do in these assays?
GLP1R inv ag: 33%; GLP-1R agonist: 6%; ClpP mod: 32µM*; p53 reactivation: -7%; GLP1R cytotox: inconclusive; LDHA inh: -2

Results for CC(=O)OC(C)C1C2=C(C(=O)CC1(C)O)C(=O)c1c(ccc(-c3ccc4c(c3O)C(=O)C3=C(C4=O)C(C(C)OC(C)=O)C(C)(O)CC3=O)c1O)C2=O (configuration not stated) ?
GLP1R inv ag: 1%; GLP-1R agonist: -12%; ClpP mod: -3%; GLP1R cytotox: -23%; LDHA inh: 16

What do the screens show for `COCCNC(=O)C1CCCN(C(=O)COc2ccc(C(C)(C)C)cc2)CC1` (configuration not stated)?
GLP1R inv ag: 11%; GLP-1R agonist: -4%; ClpP mod: 1%; GLP1R cytotox: 4%; LDHA inh: -8

Results for CCN(CC)CCOc1cc2c(nn1)Oc1ccccc1N2C ?
GLP1R inv ag: 0%; GLP-1R agonist: 2%; ClpP mod: 13µM*; p53 reactivation: 6%; GLP1R cytotox: 9%; LDHA inh: -2

What do the screens show for `CC1=C(C(=O)Nc2ccc(C)cn2)C(c2cnn(C)c2)C2=C(CCCC2=O)N1` (configuration not stated)?
GLP1R inv ag: 0%; GLP-1R agonist: 5%; ClpP mod: 6.3µM*; p53 reactivation: -3%; GLP1R cytotox: 0%; LDHA inh: -7
